Assay results: PubChem BioAssay AID1845225 (National Center for Advancing Translational Sciences (NCATS), 2023)
Results filed as inconclusive are left out. The source made the active and inactive calls. Calls come from the whole dose curve; as a rule, active = well fitted curve in the direction sought with a large enough effect; inconclusive = small, poorly fitted or top-dose-only effect, or effect the other way, or another doubt; inactive = no such curve, though single readings can be large or run the other way.

Experiment: Confirmatory redox qHTS assay for identification of artifact compounds.
Settings: Amplex Red/HRP redox cycling with DTT, fluorescence; series mostly up to 39 µM
Text: PI: Alexander Tropsha Ph.D. UNC Eshelman School of Pharmacy University of North Carolina, Chapel Hill, North Carolina Hits from high-throughput screening (HTS) of chemical libraries are often false positives due to their interference with the assay detection technology. In response to this problem, we generated the largest publicly available library of chemical liabilities and developed a free webtool to predict HTS artifacts, both of which are described herein. More specifically, we generated, curated, and integrated HTS datasets for thiol reactivity, redox activity, and luciferase (firefly and nano) activity. Using these curated datasets, we developed and validated several Quantitative Structure-Interference Relationship (QSIR) models to predict nuisance behavior. […] These models were employed for virtual profiling of the National Center for Advancing Translational Science's (NCATS) in-house library, and 256 compounds for each assay were selected for the experimental validation of nuisance behavior. The BA for these external predictions ranged from 58 to 78% for compounds within the applicability domains of the models. […] The models developed in this study, along with aggregation models previously developed by our group (SCAM Detective) were implemented in "Liability Predictor," an online tool which may be used as part of chemical library design or for triaging HTS hits. Both the models and the curated datasets are publicly available at https://liability.mml.unc.edu/.
PROTOCOL TABLE SEQUENCE No. (e.g., 1, 2, 3, etc.); […] (e.g., Cells, Incubation, Reagent, etc.); VALUE; DESCRIPTION. 1; Reagent; 3 uL; Amplex Red and HRP mixture. 2; Compounds and control; 16 nL; Kalypsis pin tool (Wako USA) equipped with a 1536-well pin head. 3; Incubation; 15 min. 4; Reagent; 1 uL; […]. 5; Incubation; 30 min. 6; Detection; Fluorescence, ViewLux microplate reader, 525 nm excitation, 598 nm emission. NOTES (numbers refer to Sequence numbers above) 1. 3 uL of a mixture containing Amplex Red (25 uM final concentration) and horseradish peroxidase (HRP; 250 mU/mL final concentration) in assay buffer (HBSS) was dispensed into all wells of a 1536-well assay plate (solid-bottom black plate; Greiner Bio One, Monroe, NC). 2. […] 3. 15 min. incubation at room temperature protected from light. 4. 1 uL of DTT (prepared fresh; final concentration 250 uM) was dispensed for a final assay volume of 4 uL. 5. Plates were centrifuged (121xg, 15 seconds) and incubated for 30 minutes at room temperature protected from light. 6. Samples were read for fluorescence (Ex/Em = 525(20)/598(25) nm) on a ViewLux CCD imager (PerkinElmer). Data were normalized to DMSO (0% activity) and DA3003 (10 uM final concentration; 100% activity) and the resulting percent inhibition data were fitted to a 4-parameter Hill equation using NCATS in-house software.

outcome, inactive:
COc1cc2c(NC3CCN(C(C)C)CC3)nc(N3CCCN(c4ccccc4)CC3)nc2cc1OCCCN1CCCCC1, Cc1cccc(NC(=O)CN2C(=O)C(c3ccc(F)cc3)=NC23CCCCCC3)c1, COc1ccc(C2C(C(=O)Nc3ccccc3)=C(C)Nc3c(C(=O)Nc4ccccc4)cnn32)cc1 (stereo not given), OC[C@H]1O[C@@H]2O[C@H]3[C@H](O)[C@@H](O)[C@@H](O[C@H]4[C@H](O)[C@@H](O)[C@@H](O[C@H]5[C@H](O)[C@@H](O)[C@@H](O[C@H]6[C@H](O)[C@@H](O)[C@@H](O[C@H]7[C@H](O)[C@@H](O)[C@@H](O[C@H]1[C@H](O)[C@H]2O)O[C@@H]7CO)O[C@@H]6CO)O[C@@H]5CO)O[C@@H]4CO)O[C@@H]3CO, CCOC(=O)Cc1cccc(-c2cc(CCCCCCc3ccc(O[C@H]4O[C@H](COC(C)=O)[C@@H](OC(C)=O)[C@H](OC(C)=O)[C@@H]4OC(C)=O)c(-c4cccc(CC(=O)OCC)c4)c3)ccc2O[C@H]2O[C@H](COC(C)=O)[C@@H](OC(C)=O)[C@H](OC(C)=O)[C@@H]2OC(C)=O)c1, Cc1nc(S(=O)(=O)N2CCN(c3ccccc3F)CC2)cn1C, COc1cc2c3cc1OCc1c(O)c(OC)cc4c1C(Cc1ccc(cc1)Oc1cc(ccc1O)CC3N(C)CC2)N(C)CC4 (stereo not given), CCOc1ccc(CNC(=O)CN2C(=O)CSc3c2c(C)nn3-c2ccccc2)cc1, COc1cccc(-c2nc(SCC(=O)Nc3ccc4c(c3)OCO4)c(-c3ccccc3)[nH]2)c1, COC(=O)c1c(OCc2ccccn2)cc(=O)n2c1CCN(C(=O)c1n[nH]c3c1CCCC3)CC2, Cc1cc(C)c(S(=O)(=O)NCC(c2ccco2)S(=O)(=O)c2cccs2)c(C)c1 (stereo not given), O=C(Nc1ccc(C(F)(F)F)cc1)C1(c2cccs2)CCOCC1, COc1ccc(CCNC(=O)Cn2ncc3c(C)n(Cc4ccccc4F)c(C)c3c2=O)cc1OC, O=C(CSc1nnc2scc(-c3ccc(Cl)cc3)n12)Nc1cccc(C(F)(F)F)c1, O=C(CN1C(=O)CCn2nc(-c3ccccc3)cc21)NCc1ccc(F)cc1, O=C(Nc1nnc(S(=O)(=O)N2CCCC2)s1)c1ccccc1Cl, O=C(Cn1nc(-c2ccc(Cl)cc2)ccc1=O)NCCc1ccccc1, O=C(NNCNNC(=O)c1ccncc1)c1ccncc1, C=C[C@@H]1C[C@@H](C=C)OP(=O)(O[C@@H](C=C)[C@@H](C)C(=O)OC)O1 (stereo not given in full), Cc1ccc(-c2nc3scc(CCNS(=O)(=O)c4ccc(F)c(C)c4)n3n2)cc1, COc1ccc(NC(=O)N2CCc3c(sc4c3CCCC4)C2c2ccccc2OC)cc1 (stereo not given), CCOC(=O)C1CCN(C(c2ccc(OCC)cc2)c2c(O)cc(C)n(CCOC)c2=O)CC1 (stereo not given), COc1cc2c(NC3CCN(C(C)C)CC3)nc(C3CCCCC3)nc2cc1OCCOCCN(C)C, Cc1ccccc1NC(=O)Cn1c(=O)n(CCc2ccccc2)c(=O)c2sc3ccccc3c21, Cc1ccc(OCCn2c(CCNC(=O)OC(C)(C)C)nc3ccccc32)cc1, CCCCCOC(=O)c1[nH]c2c(c1C)C(=O)CC(c1ccco1)C2 (stereo not given), COc1ccc(NC(=O)N(Cc2nnc3n2CCCCC3)c2ccc(OC)c(Cl)c2)cc1, CC1=C(/C=C/C(C)=C/C=C/C(C)=C\C(=O)O)C(C)(C)CCC1, CCOc1ccc(Cn2c(=O)sc3ccccc32)cc1, CC(C)C[C@H](NC(=O)[C@@H](Cc1c[nH]c2ccccc12)NC(=O)[C@H](Cc1ccc(O)cc1)NC(=O)[C@H](CO)NC(=O)[C@H](Cc1c[nH]c2ccccc12)NC(=O)[C@H](Cc1cnc[nH]1)NC(=O)[C@@H]1CCC(=O)N1)C(=O)N[C@@H](CCCN=C(N)N)C(=O)N1CCC[C@H]1C(=O)NCC(N)=O, Cc1oc(-c2ccccc2)nc1CNC(=O)Nc1ccccc1, COc1cc2c(NC3CCN(C)CC3)nc(N3CCN(C)CC3)nc2cc1OCCCN(C)C, Cc1ccc2c(c1)cc(C(=O)NCc1ccc(F)cc1)n2C, O=C(NCCC1=CCCCC1)c1ccc2c(c1)N(Cc1cccc(Cl)c1)C(=O)c1ccccc1S2=O (stereo not given), COc1ccc(NC(=O)C(Cc2ccccc2)n2cccc2)c(OC)c1 (stereo not given), O=S(=O)(NCCCCNS(=O)(=O)c1cccc2cccnc12)c1cccc2cccnc12, O=C(Cn1nc2c(cc1=O)CCCC2)Nc1ccc(F)cc1F, Cc1cc(C)cc(NC(=O)CSc2cc(C)[nH]c(=O)n2)c1, Cc1ccc(NC(=O)c2ccc3c(c2)NC(=O)c2ccccc2S3)cc1

Redox activity vs DA3003, inactive:
CC(C)C[C@H](N)C(=O)N[C@H](C(=O)N[C@H](C(=O)N[C@@H](Cc1ccc(O)cc1)C(=O)N1CCC[C@H]1C(=O)N[C@@H](Cc1c[nH]c2ccccc12)C(=O)N[C@H](C(=O)N[C@@H](CCC(N)=O)C(=O)N[C@@H](CCCN=C(N)N)C(=O)O)[C@@H](C)O)C(C)C)C(C)C -0.687% [at 4.35 µM]
